Compound activity as filed in PubChem.
Pf Dd2 growth: qHTS Primary assay for Inhibitors of Plasmodium falciparum Dd2 growth in vitro. Potency, µM (highest dose often 28.9 µM), hits mostly inhibitors. P. falciparum Dd2 growth, SYBR Green, 72 h. 120,000 compounds, 4.3% hits; active = well fitted inhibition curve with a large enough effect; note: nearly all actives have a fitted effect of over 65% in size
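Readout: SYBR Green fluorescence, 485 nm excitation, 535 nm emission, after ~16 h lysis at 37C. Before that, Dd2-infected red cells (2.5% hematocrit) grew 72 h with compound, 29 uM top final concentration.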
Large screens that a line does not name were inactive; ! = not confirmed by another sample. The entries come from a sample that favours hits as a whole.

COc1cccc(CN2CCc3nc(C(=O)Nc4cccnc4)oc3CC2)c1	none
OCC1(CN2CCCC2)CCN(Cc2ccc3ccccc3c2)CC1	Pf Dd2 growth 6.3µM
O=C(NC1CC1)c1ccc2ccnn2c1	none
CN1CCN(C2CCOC3(CCN(C(=O)CCc4ccccc4)CC3)C2)CC1 (stereo not drawn)	none
Cc1ccc(Cn2c(C(=O)Nc3cccc(Cl)c3)cc3sccc32)cc1	none
CCc1cc(=O)n(CC(=O)N2CCN(c3ccccc3F)CC2)c(N2CCOCC2)n1	Pf Dd2 growth 7.94µM
CCN1CCN(C(=O)c2cc3n(n2)CC(c2ccc(Br)cc2)OC3)CC1 (stereo not drawn)	none
COc1ccc(C2Cn3nnc(C(=O)NCc4ccc(SC)cc4)c3CO2)cc1 (stereo not drawn)	none
Cc1c(-c2ccc(Cl)cc2)c(=O)oc2ccc(OC(=O)N3CCOCC3)cc12	none
CN1CCN(c2nc3c(c(=O)[nH]2)CCN(Cc2ccccc2C(F)(F)F)CC3)CC1	none
Cc1ccc(Cn2c(C(=O)NCc3ccccc3Cl)cc3sccc32)cc1	Pf Dd2 growth 11.2µM
COc1ccc(-c2cc3nc(C)c(CCC(=O)N4CCN(c5cccc(Cl)c5)CC4)c(C)n3n2)c(OC)c1	Pf Dd2 growth 10µM
Cn1nccc1C(=O)NCc1ccc2c(c1)CCN2C(=O)c1ccc(F)cc1	none
CC1(C(=O)Nc2ncc(Cc3ccc(Br)cc3)s2)Cc2ccccc2C(=O)O1 (stereo not drawn)	none
O=C(c1ccccc1)N1Cc2[nH]cnc2C[C@H]1c1nc(-c2ccncc2)no1	Pf Dd2 growth 11.2µM
COc1ccccc1-c1cc2c(nc1OC)nc(CC1CC1)n2C	Pf Dd2 growth 13µM
COc1ccc(OC)c(CNS(=O)(=O)c2ccc(-c3cc(C(F)(F)F)on3)s2)c1	none
COC(=O)C1=C(C)N=C2SC=C(CC(=O)N3CCC(C)CC3)N2C1c1cccc(OC)c1 (stereo not drawn)	none
Cc1ccc(-c2ccc3nnc(CNC(=O)c4c(F)cccc4F)n3n2)cc1	none
CCOC(=O)c1sc2ccccc2c1S(=O)(=O)Nc1cc(OC)ccc1OC	none
CC(C)CNc1ncnc2c1CN(C1CNC1)C(=O)CN2C	none
COc1ccc(-c2nc(C)nc3c2CN(C(=O)c2ccccc2)CC3)cc1	none
CC(C)(C(=O)NCc1ccc(OC(F)(F)F)cc1)C1CCOCC1	none
CNC(=O)[C@@H]1CN(C(=O)Cc2ccc(OC)c(OC)c2)C[C@H]1COC	none
Cc1ccc(-c2cccc(CN3CCCC(c4nc5ccc(C)cc5c(=O)[nH]4)C3)c2)c(C)c1 (stereo not drawn)	Pf Dd2 growth 7.9µM!
C#CCNC(=O)[C@@H]1Cc2c[nH]c3cccc(c23)[C@H](CC(C)C)N1	none
CCCCCCNc1ncnc2c1sc1nc(N3CCOCC3)c3c(c12)CCCC3	Pf Dd2 growth 8.91µM
Cn1cccc1CN1CCC(N2CCOCC2=O)CC1	none
COc1ccc2c(CNCCc3cccs3)c(C(=O)O)n(Cc3ccc(F)cc3Cl)c2c1	none
O=C(NC[C@H]1Cn2c(-c3ccc(Cl)cc3)cnc2CO1)c1cccnc1	none
Cc1c(C)n(Cc2ccccc2)c2ccc(C(=O)NCc3ccco3)cc12	Pf Dd2 growth 7.1µM
COc1ccc(CC(=O)N2CCc3nc(C4CC4)nc(-c4ccc(Cl)cc4)c3C2)cc1	none
O=C(c1ccccc1)N1Cc2[nH]cnc2C[C@H]1c1nc(-c2ccc(Cl)cc2)no1	none
CCn1cc(C2N3CC4(CC)CN2CC(CC)(C3)C4=O)c2ccccc21 (stereo not drawn)	none
COc1ccc(CCN2C(=O)O[C@@H]3CN(c4nc(C)cc(C)n4)C[C@@H]32)cc1	none
Cc1ccn2c(Nc3ccc(C(C)C)cc3)c(-c3cccs3)nc2c1	Pf Dd2 growth 11µM
O=C(NCc1ccccc1Cl)c1cc2c(s1)-c1ccc(Cl)cc1SC2	none
Cc1ccc(NC(=O)CC2CCN(S(C)(=O)=O)C2)cc1 (stereo not drawn)	none
O=C(c1ccc(F)cc1)N1CCC2(CC1)NCc1ccccc1NC2=O	none
CCc1ccccc1NC(=O)N1CCc2c([nH]c3ccccc23)C1c1ccc(C)cc1 (stereo not drawn)	none
CCOC(=O)c1[nH]c2c(c1Cc1ccccc1)C(=O)CC(c1ccc(Cl)cc1)C2 (stereo not drawn)	Pf Dd2 growth 10µM
O=C(NCc1ccc(Cl)cc1)C1CC(=O)N(c2n[nH]c3cccc(F)c23)C1 (stereo not drawn)	none
O=C(NCC1CCN(Cc2cccc(Cl)c2)CC1)Nc1cc(Cl)ccc1Cl	none
O=c1c2nc(-c3ccncc3)ccc2ncn1-c1ccccc1	none
O=C(c1ccccc1)N1CCC(n2cc(-c3nc(-c4ccccc4)no3)nn2)C1 (stereo not drawn)	none
O=C(CSc1nncn2c1cc1occc12)Nc1ccc(F)c(Cl)c1	none
CCC1(CO)CCCN(CCCOc2ccc(C(N)=O)cc2)C1 (stereo not drawn)	none
CC(C)c1nn2c(=O)cc(COC(=O)c3ccc(NC(=O)c4ccccc4Cl)cc3)nc2s1	none
COc1ccc(S(=O)(=O)NC[C@H]2O[C@@H](CO)[C@@H](O)[C@H]2N2CCc3ccccc3C2)cc1	none
CC(C)N1C(=O)CO[C@H](c2ccc(NS(=O)(=O)Cc3ccccc3)cc2)[C@H]1CO	none
CC(C)c1cc(C(=O)NCCc2noc(C3CCCO3)n2)nc2ncnn12 (stereo not drawn)	none
Cc1nc(N2CCC(NC(=O)Cc3cccc(F)c3)CC2)cc(C(F)(F)F)n1	none
CC1CCN(S(=O)(=O)c2ccc3nc(NCc4ccc(N(C)C)cc4)ccc3c2)CC1	Pf Dd2 growth 11.2µM
C#C[C@H]1CN2CC[C@H]1C[C@@H]2CNC(=O)CCCC(=O)O	none
Cc1ccc(-c2nc3ccc(Cl)cn3c2Nc2ccc3c(c2)OCCO3)s1	none
COc1ccc(NC(=O)c2c(C)oc3ccc(O)c(CN4CCN(Cc5ccccc5)CC4)c23)cc1	Pf Dd2 growth 1.3µM
COc1ccc(NC(=O)C2=NO[C@@H]3CN(Cc4ccc(F)cc4)C[C@H]23)cc1	none
O=C(O)c1ccc(CN2Cc3[nH]cnc3C[C@H]2c2nc(-c3cccc([N+](=O)[O-])c3)no2)cc1	none
O=C(Cn1ncc2ccccc2c1=O)N1CCCCC1CCn1cccn1 (stereo not drawn)	none
Cn1cnc(S(=O)(=O)N2c3ccccc3CC2c2noc(C3CCOCC3)n2)c1 (stereo not drawn)	none
COc1ccc(-n2cc(C(=O)Nc3cc(F)ccc3F)c3ccccc3c2=O)cc1	none
COc1ccc(N2CCN(C(=O)c3c(C)nn(-c4ccc(F)cc4)c3-n3cccc3)CC2)cc1	none
COCC(=O)N[C@@H]1CN(Cc2ccc(OC)cc2OC)C[C@H]1CO	none
COc1cc(CN2CCC[C@H]2c2nc(-c3ccc(-c4ccncc4)nc3)no2)cc(OC)c1OC	Pf Dd2 growth 5µM
Cc1cc2c(cc1S(=O)(=O)NCc1ccccc1Cl)OCC(=O)N2	none
O=c1c2oc3ccccc3c2n(Cc2cccc(C(F)(F)F)c2)c(=O)n1Cc1ccc2c(c1)OCO2	Pf Dd2 growth 7.9µM
CCCCC(=O)N1CCc2cc(OC)c(OC)cc2C1COc1ccc(C(=O)OCC)cc1 (stereo not drawn)	Pf Dd2 growth 11.2µM
COc1ccc(-c2cc(N3CCCC(NC(=O)c4ccc(C(F)(F)F)cc4)C3)n[nH]2)cc1 (stereo not drawn)	none
O=C(NC1CCCC1)c1csc(N2CCN(c3cccc(Cl)c3)CC2)n1	none
O=C(NCc1ccnc2[nH]ccc12)c1cccnc1	none
C[S+](=O)([O-])N1CCC(Cn2ccc3c(N4CCOCC4)nc(-c4cccc5[nH]ccc45)cc32)CC1	none
Cc1cccc(-c2noc([C@@H]3Cc4nc[nH]c4CN3C(=O)C3CCCCC3)n2)c1	none
CCOc1ccc(NC(=O)c2cc3n(n2)CC(c2ccc(Cl)cc2)OC3)cc1 (stereo not drawn)	none
CCOc1cc2c(cc1OCC)C(CC(=O)OC)N(C(=O)Nc1cc(C)cc(C)c1)CC2 (stereo not drawn)	none
O=C(CCn1ccc(=O)[nH]c1=O)NC1CCCN(CCCc2ccccc2)C1 (stereo not drawn)	none
COc1cccc(C(=O)NCC2CCCN(Cc3nc4ccccc4[nH]3)C2)c1OC (stereo not drawn)	none
Cc1nccc(-c2ccccc2)c1C(=O)N1CCN(C)C(C(=O)O)C1 (stereo not drawn)	none
